About 83,000 compounds went through this panel and 20% of them were active in at least one assay; those are over-represented in the sample as a whole.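 Method: cells in 96-well plates; compound added at one concentration; 48 h incubation; percent growth measured; values under 10 scored active.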 The source made the active and inactive calls.
These compounds were tested on HL-60(TB) leukemia (assay: NCI-60 one-dose screen, 48 h (100 = growth as untreated, 0 = no growth, -100 = all killed)). Settings: 10 µM unless noted.

Row | Structure (SMILES) | growth
1 | N#Cc1c(NC(=O)NCc2ccccc2)sc2c1CCCC2 | -4.95% (active)
2 | O=S(=O)(NCCNc1nccc(-c2c(-c3ccc(F)c(O)c3)nc3sccn23)n1)c1ccc(O)cc1 | 41.8% (inactive)
3 | O=C1C=CC(=O)C2=C1CCCC2 | 28.7% (inactive)
4 | COc1cc(/C=C/C(=O)N2CCN(C(=O)c3cc(OC)c(OC)c(OC)c3)CC2)ccc1OCCCOc1cc2c(cc1OC)C(=O)N1CCC[C@H]1C=N2 | -28% (active)
5 | O=C(/C=C/c1nnc2n(Cc3ccccc3)c(=O)c3c4c(sc3n12)CCCC4)c1ccccc1 | 43.5% (inactive)
6 | COc1cccc(/C=N\Nc2ccc([N+](=O)[O-])cn2)c1O | 57.5% (inactive)
7 | CN1CCN(C(=S)S)CC1 | 111% (inactive)
8 | CN1CCN(C(=O)c2cc(-c3ccc4ncnc(N5CCc6cc(F)c(Cl)cc65)c4c3)cnc2N)CC1 | -32.5% (active)
9 | Cc1cc(N(CCCNc2ccnc3cc(Cl)ccc23)Cc2ccc3c(c2)OCO3)nc(N2CCCCC2)n1 | -68.4% (active)
10 | c1ccc2c(c1)nc(CN1CCOCC1)n1cc(N3CCCC3)nc21 | 83.4% (inactive)
11 | COc1ccc(/C(C#N)=C/c2cc(OC)c(OC)c(OC)c2)cc1 | 14.8% (inactive)
12 | CN(C)c1ccc(CNCCO)cc1 | 96.1% (inactive)
13 | O=C1/C(=C/c2ccccn2)NC(=S)N1c1ccccc1Cl | 26.9% (inactive)
14 | CCCCCCCCN(CCCCCCCC)CC(O)c1ccc(Cl)c(C)c1Cl (stereo not given) | 106% (inactive)
15 | COc1cc(/C=C/C(=O)c2ccc(Nc3ncnc4ccccc34)cc2)cc(OC)c1 | 55.5% (inactive)
